Reference: PubChem BioAssay (NCI)
About 83,000 compounds went through this panel and 20% of them were active in at least one assay; those are over-represented in the sample as a whole.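 Plates (96-well) were seeded with cells, treated with compound at one concentration, and incubated for 48 hours before percent growth was determined.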 A number with no mark means an inactive call. Activity calls are given as the source filed them. The calls were made as follows: active = growth percent below 10; inactive = the rest.

Columns and labels:
Assay in all cases: NCI-60 one-dose screen, 48 h (100 = growth as untreated, 0 = no growth, -100 = all killed)
Conditions in all cases: 10 µM unless noted
HCT-15 colon = test system: HCT-15 colon
HT29 colon = test system: HT29 colon
SNB-75 CNS = test system: SNB-75 CNS
SNB-19 CNS = test system: SNB-19 CNS
U251 CNS = test system: U251 CNS
PC-3 prostate = test system: PC-3 prostate
SK-MEL-5 melanoma = test system: SK-MEL-5 melanoma
UACC-62 melanoma = test system: UACC-62 melanoma
LOX IMVI melanoma = test system: LOX IMVI melanoma
SK-MEL-28 melanoma = test system: SK-MEL-28 melanoma
SK-MEL-2 melanoma = test system: SK-MEL-2 melanoma
EKVX NSCLC = test system: EKVX NSCLC
SN12C renal = test system: SN12C renal
UO-31 renal = test system: UO-31 renal
TK-10 renal = test system: TK-10 renal
ACHN renal = test system: ACHN renal
CAKI-1 renal = test system: CAKI-1 renal
A498 renal = test system: A498 renal
CCRF-CEM leukemia = test system: CCRF-CEM leukemia
MOLT-4 leukemia = test system: MOLT-4 leukemia

| Compound | growth (HCT-15 colon) | growth (HT29 colon) | growth (SNB-75 CNS) | growth (SNB-19 CNS) | growth (U251 CNS) | growth (PC-3 prostate) | growth (SK-MEL-5 melanoma) | growth (UACC-62 melanoma) | growth (LOX IMVI melanoma) | growth (SK-MEL-28 melanoma) | growth (SK-MEL-2 melanoma) | growth (EKVX NSCLC) | growth (SN12C renal) | growth (UO-31 renal) | growth (TK-10 renal) | growth (ACHN renal) | growth (CAKI-1 renal) | growth (A498 renal) | growth (CCRF-CEM leukemia) | growth (MOLT-4 leukemia) |
| --- | --- | --- | --- | --- | --- | --- | --- | --- | --- | --- | --- | --- | --- | --- | --- | --- | --- | --- | --- | --- |
| COc1ccc(-c2cc(C(=O)N3N=C(c4ccc(N)cc4)CC3c3ccc(Cl)cc3)c3cc(OC)ccc3n2)cc1 (stereo not drawn) | 22.4% | 45.1% | 87.3% | 92.6% | 74.9% | 22.9% | 88% | 49% | 39% | 48% | 88.5% | 88.1% | 84.5% | 57% | 101% | 47% | 90.5% | 87.8% | 23.1% | 32.5% |
| O=C1CCCC1[n+]1ccccc1 (stereo not drawn) | 97.1% | 61.4% | 86.3% | 103% | 84.4% | 81.7% | 104% | 96.5% | 99% | 84.3% | 85.3% | 92.6% | 104% | 90% | 79.4% | 105% | 92.4% | 126% | 105% | 113% |
| Nc1c(Cl)cc(/C=C2\C=Cc3ccccc32)cc1Cl | 100% | 97.6% | 86.1% | 114% | 108% | 90.6% | 105% | 106% | 89.7% | 114% | 120% | 94.2% | 113% | 95.7% | 107% | 101% | 110% | 97.6% | 106% | 98.7% |
| Cc1ccc(OCCOCCOCCOc2ccc(C)n(O)c2=S)c(=S)n1O | 35.8% | 30% | 59.2% | 33.8% | 31.1% | 34.7% | 58.3% | 15.6% | 30.5% | 48.8% | 57% | 24.9% | 28.7% | 42% | 64% | 44.6% | 31.7% | 52.5% | 11.2% | 10.7% |
| Nc1ncnc2c1N=C(c1ccc(F)cc1)CC(c1cccc(Nc3ccnc4cc(Cl)ccc34)c1)N2 (stereo not drawn) | 48.4% | 62.8% | 72.7% | 82% | 66.2% | 66.3% | 72% | 89.5% | 68.2% | 95.3% | 89.1% | 64.9% | 79.7% | 59.6% | 105% | 96.3% | 70.5% | 92.3% | 74.1% | 39.6% |
| CCN(CCNc1ccc(C)c2sc3cc(Cl)ccc3c(=O)c12)CC(C)(C)O | 17.5% | 21.7% | 68.5% | 71% | 46.3% | 81.2% | 63.4% | -60.1% (active) | 41.8% | -33% (active) | 56.6% | 82% | 71.5% | 50.5% | 75.7% | 69.3% | 55.8% | 75.5% | 79.5% | 70.5% |
| ClCCn1cnc2c(SCc3ccccc3)ncnc21 | 33.5% | 41.2% | 73.9% | 50.5% | 39.8% | 38.4% | 57.3% | 46.1% | 22.3% | 78.5% | 120% | 77.2% | 57.5% | 65.2% | 83.5% | 49.4% | 3.9% (active) | 81.6% | 62.8% | 45.8% |
| CCCCCCCCn1ccc2cc(NC(=O)CN=[N+]=[N-])ccc21 | 96.8% | 104% | 99.6% | 97.1% | 88.7% | 91.2% | 98% | 84.2% | 104% | 109% | 99.3% | 84.9% | 107% | 70% | 111% | 104% | 93.3% | 96.7% | 39% | 93.3% |
| Nc1cc(C(=O)O)cc(-n2c(O)c(C=C3N=c4ccccc4=N3)sc2=S)c1 | 103% | 108% | 80.7% | 103% | 107% | 92.4% | 97.9% | 86.7% | 95.8% | 104% | 101% | 99.4% | 95.8% | 69.5% | 103% | 99% | 86.8% | 102% | 106% | 103% |
| CCCCCCCCCCCCCCCCCCOc1ccccc1CC(=O)NCC[N+](C)(C)C | 87.4% | 12.5% | 22.9% | 12.5% | -58.5% (active) | -33% (active) | 63.7% | 42% | 33.4% | 80.1% | 68.8% | 89.3% | 23.5% | 80.2% | -21.4% (active) | 78.3% | 18.7% | 65.6% | -5.38% (active) | 17.1% |
| Cc1cn(C)cn1 | 99% | 98.7% | 98.7% | 107% | 98% | 93.9% | 112% | 105% | 94.6% | 109% | 103% | 105% | 105% | 82.5% | 95.9% | 108% | 88.7% | 114% | 97.3% | 105% |
| O=c1c2ccccc2n(C[C@H]2CO2)c2ccccc12 | -16.8% (active) | 2.83% (active) | -29.4% (active) | 22.3% | -6.13% (active) | 19.2% | -80.8% (active) | -83.4% (active) | -54.3% (active) | 2.83% (active) | -64.5% (active) | 16.3% | 6.14% (active) | -27.5% (active) | 4.13% (active) | -26.6% (active) | -9.84% (active) | 96.1% | 6.9% (active) | 0.563% (active) |
| O=S(=O)(Nc1cc(F)cc(F)c1)c1ccc(-c2cnc(C3CC3)o2)cc1 | 20% | 4.44% (active) | -3.36% (active) | 30% | 33% | 48.1% | 29.4% | 33.7% | 36.3% | 60.8% | 39.9% | 52.5% | 46.9% | 50.1% | 63.1% | 43.5% | 32.7% | 1.5% (active) | 32.2% | 39.1% |
| COc1ccc(-c2cc(C(=O)N3N=C(c4ccc(N)cc4)CC3c3ccc(Cl)cc3)c3ccccc3n2)cc1 (stereo not drawn) | 21.4% | -11.7% (active) | 5.79% (active) | 48.3% | 15.2% | 26.1% | 25.9% |  | 33% | 63.4% | 20.1% | 41% | 41% | 45.3% | 35.6% | 43.6% | 28.3% | -1.93% (active) | 16.5% | 20.5% |
| COc1cc(/C=C/c2cn[nH]c2-c2ccc(C)cc2)cc(OC)c1OC | 23% | 6.79% (active) | 29.5% | 48.2% | 22.6% | 28.2% | 12% | 32.8% | 40.6% | 56.8% | 2.13% (active) | 47.8% |  | 45.9% | 66% | 49.4% | 32.6% | 33.8% | 24.8% | 22.8% |
